# Measurements taken from PubChem BioAssay (EPA / NIEHS).
# Active and inactive are the calls of the source. Rule for the calls: active = hit-call score of the fitted dose curve at least 0.9, where 1 is the maximum; inactive = score below 0.9.
# Legend:
# Settings in all cases: mRNA level, 48 h; actives raise or lower the signal
# [1] = read-out: Heat shock 70 kDa protein 1 (HSPA1A), gene 3303; experiment: LTEA_HepaRG_HSPA1A: Life Technologies and Expression Analysis (LTEA) Assay for Heat shock 70 kDa protein 1 (HSPA1A) using HepaRG (AID 2283502)
# Method in brief: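 HSPA1A expression measured by qRT-PCR with ACTB/GAPDH/POLR2A normalization; curves fitted in both directions relative to DMSO vehicle. Exposure: 48 h in HepaRG cells, duplicate 8-point half-log series from 100 uM, 0.5% DMSO, serum-free induction medium.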
# [2] = read-out: 3-Hydroxy-3-Methylglutaryl-CoA Synthase 2 (HMGCS2), HMGCS2 (gene 3158); experiment: LTEA_HepaRG_HMGCS2: Life Technologies and Expression Analysis (LTEA) Assay for 3-Hydroxy-3-Methylglutaryl-CoA Synthase 2 (HMGCS2) using HepaRG (AID 2283504)
# Method in brief: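 Readout is HMGCS2 transcript by qRT-PCR, housekeeping-normalised (ACTB/GAPDH/POLR2A) and fitted bidirectionally against 0.5% DMSO. Differentiated HepaRG cells received chemicals 48 h, duplicate wells, eight half-log concentrations topping at 100 uM.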
# [3] = read-out: HGF (gene 3082); experiment: LTEA_HepaRG_HGF: Life Technologies and Expression Analysis (LTEA) Assay for Hepatocyte Growth Facto (HGF) using HepaRG (AID 2283505)
# Method in brief: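 HGF transcript was quantified by TaqMan qRT-PCR against three housekeeping genes after 48 h treatment of HepaRG cells. Exposure ran in duplicate over eight half-log steps topping at 100 uM in 0.5% DMSO vehicle.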
# [4] = read-out: Insulin Like Growth Factor 1 (IGF1), IGF1 (gene 3479); experiment: LTEA_HepaRG_IGF1: Life Technologies and Expression Analysis (LTEA) Assay for Insulin Like Growth Factor 1 (IGF1) using HepaRG (AID 2283506)
# Method in brief: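 Expression measured by TaqMan qRT-PCR on a Fluidigm array, with three housekeeping genes for normalisation, after 48 h treatment of HepaRG cells. Top concentration 100 uM with half-log steps, 0.5% DMSO vehicle, bidirectional fit.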
# [5] = read-out: Intercellular Adhesion Molecule 1 (ICAM1), ICAM1 (gene 3383); experiment: LTEA_HepaRG_ICAM1: Life Technologies and Expression Analysis (LTEA) Assay for Intercellular Adhesion Molecule 1 (ICAM1) using HepaRG (AID 2283507)
# Method in brief: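 ICAM1 transcript levels measured by qRT-PCR, normalized to three housekeeping genes (ACTB, GAPDH, POLR2A), after 48 h chemical exposure of HepaRG cells. Duplicate eight-point half-log series from 100 uM in 0.5% DMSO; gain or loss fitted against vehicle.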
# [6] = read-out: Insulin-like growth factor-binding protein 1 (IGFBP1), IGFBP1 (gene 3484); experiment: LTEA_HepaRG_IGFBP1: Life Technologies and Expression Analysis (LTEA) Assay for Insulin-like growth factor-binding protein 1 (IGFBP1) using HepaRG (AID 2283508)
# Method in brief: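 Read-out is qRT-PCR transcript level normalized to three housekeeping genes, fitted in both directions against 0.5% DMSO. Differentiated HepaRG cells received eight half-log concentrations (top 100 uM) in duplicate for 48 h in serum-free induction medium.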
# [7] = read-out: Interleukin 6 (IL6), IL6 (gene 3569); experiment: LTEA_HepaRG_IL6: Life Technologies and Expression Analysis (LTEA) Assay for Interleukin 6 (IL6) using HepaRG (AID 2283509)
# Method in brief: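 Changes in IL6 mRNA, up or down relative to 0.5% DMSO controls, were derived from concentration-response curves in human HepaRG cells treated for 48 h at up to 100 uM, with ACTB, GAPDH and POLR2A as normalizers.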
# [8] = read-out: Interleukin 6 Receptor (IL6R), IL6R (gene 3570); experiment: LTEA_HepaRG_IL6R: Life Technologies and Expression Analysis (LTEA) Assay for Interleukin 6 Receptor (IL6R) using HepaRG (AID 2283510);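 for AC50: differentiated human HepaRG liver cells in serum-free induction medium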
# Method in brief: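 IL6R transcript level by qRT-PCR after 48 h chemical exposure (8-point, half-log, max 100 uM, 0.5% DMSO vehicle) of HepaRG cells in serum-free induction medium. Normalized to three housekeeping genes; curves fitted in both directions relative to DMSO.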
# [9] = read-out: Potassium channel subfamily K member 1 (KCNK1), KCNK1 (gene 3775); experiment: LTEA_HepaRG_KCNK1: Life Technologies and Expression Analysis (LTEA) Assay for Potassium channel subfamily K member 1 (KCNK1) using HepaRG (AID 2283511)
# Method in brief: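 Human HepaRG cultures receive test chemicals for 48 h in 0.5% DMSO, top concentration 100 uM with half-log dilutions. Induction or suppression of KCNK1 mRNA relative to DMSO is derived by bidirectional fitting of qRT-PCR data.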
# [10] = read-out: Keratin 19 (KRT19), KRT19 (gene 3880); experiment: LTEA_HepaRG_KRT19: Life Technologies and Expression Analysis (LTEA) Assay for Keratin 19 (KRT19) using HepaRG (AID 2283512)
# Method in brief: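 KRT19 transcript measured by TaqMan qRT-PCR, referenced to three housekeeping genes, after HepaRG cells received test chemicals for 48 h. Eight half-log concentrations, top 100 uM, 0.5% DMSO vehicle; increases and decreases both fitted.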
# [11] = read-out: JUN Transcription Factor, JUN (gene 3725); experiment: LTEA_HepaRG_JUN: Life Technologies and Expression Analysis (LTEA) Assay for JUN Transcription Factor using HepaRG (AID 2283513)
# Method in brief: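 mRNA measured by TaqMan qRT-PCR after 48 h chemical exposure of HepaRG cultures; normalization to three housekeeping genes. Duplicate eight-point half-log curves from 100 uM in 0.5% DMSO; gain or loss fitted against DMSO baseline.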
# [12] = read-out: Lipase C (LIPC), LIPC (gene 3990); experiment: LTEA_HepaRG_LIPC: Life Technologies and Expression Analysis (LTEA) Assay for Lipase C (LIPC) using HepaRG (AID 2283514)
# Method in brief: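 In this multiplexed gene-expression screen, human HepaRG cultures received test chemicals for 48 h across eight concentrations with 100 uM highest, in duplicate. Values reflect LIPC mRNA induction or suppression versus DMSO vehicle, from normalized qRT-PCR.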
# [13] = read-out: Lipoprotein lipase (LPL), LPL (gene 4023); experiment: LTEA_HepaRG_LPL: Life Technologies and Expression Analysis (LTEA) Assay for Lipoprotein lipase (LPL) using HepaRG (AID 2283515)
# Method in brief: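 Concentration-response testing used half-log steps from 100 uM in 0.5% DMSO on human HepaRG cells, 48 h, duplicate wells. Phenobarbital 1 mM served as induction control; LPL mRNA was normalized to ACTB, GAPDH, POLR2A.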
# [14] = read-out: matrix metalloproteinase-10 (MMP10), MMP10 (gene 4319); experiment: LTEA_HepaRG_MMP10: Life Technologies and Expression Analysis (LTEA) Assay for matrix metalloproteinase-10 (MMP10) using HepaRG (AID 2283517)
# Method in brief: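 In differentiated HepaRG cultures kept in 0.5% DMSO, test chemicals act for 48 h over an eight-point range with a top dose of 100 uM. Expression is then quantified by TaqMan RT-PCR against ACTB, GAPDH and POLR2A.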
# [15] = read-out: MYC, MYC (gene 4609); experiment: LTEA_HepaRG_MYC: Life Technologies and Expression Analysis (LTEA) Assay for MYC using HepaRG (AID 2283518)
# Method in brief: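 MYC transcript changes, up or down relative to 0.5% DMSO, from TaqMan qRT-PCR normalized to three housekeeping genes. Human HepaRG cultures received chemicals for 48 h at eight half-log concentrations up to 100 uM, in duplicate.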
# [16] = read-out: matrix metalloproteinase-3 (MMP3), MMP3 (gene 4314); experiment: LTEA_HepaRG_MMP3: Life Technologies and Expression Analysis (LTEA) Assay for matrix metalloproteinase-3 (MMP3) using HepaRG (AID 2283519)
# Method in brief: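 Human liver HepaRG cultures received chemicals (top concentration 100 uM, 0.5% DMSO) for 48 h in duplicate. MMP3 mRNA induction or loss was then assessed via TaqMan qRT-PCR with housekeeping-gene normalisation.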
# [17] = read-out: Paternally Expressed 10 (PEG10), PEG10 (gene 23089); experiment: LTEA_HepaRG_PEG10: Life Technologies and Expression Analysis (LTEA) Assay for Paternally Expressed 10 (PEG10) using HepaRG (AID 2283520);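 for AC50: PEG10 transcript by qRT-PCR normalised to ACTB GAPDH and POLR2A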
# Method in brief: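 PEG10 transcript measured by Fluidigm qRT-PCR, normalized to three housekeeping genes, in HepaRG cells treated 48 h (highest 100 uM, half-log steps, 0.5% DMSO vehicle). Cells plated 48 h before switching to serum-free induction medium.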
# [18] = read-out: Hypoxia-inducible factor 1-alpha (Homo sapiens) (UniProt Q16665); experiment: LTEA_HepaRG_HIF1A: Life Technologies and Expression Analysis (LTEA) Assay for Hypoxia-inducible factor 1 (HIF1A) Trancription factor using HepaRG (AID 2283503)
# Method in brief: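 HIF1A transcript level read by qRT-PCR (ACTB, GAPDH, POLR2A normalization) after 48 h chemical exposure of HepaRG cultures. Eight half-log concentrations, top 100 uM, 0.5% DMSO vehicle, duplicates; bidirectional curve fit against DMSO baseline.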
# [19] = read-out: Nuclear factor NF-kappa-B p105 subunit (Homo sapiens) (UniProt P19838); experiment: LTEA_HepaRG_NFKB1: Life Technologies and Expression Analysis (LTEA) Assay for Nuclear Factor Kappa B Subunit 1 (NFKB1) using HepaRG (AID 2283521);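 note: differentiated human HepaRG liver cells in serum-free induction medium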
# Method in brief: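 Human HepaRG cells receive eight half-log concentrations, highest 100 uM, for 48 h. NFKB1 expression is then quantified by qRT-PCR and analysed for up- or down-regulation relative to 0.5% DMSO vehicle.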
# [20] = read-out: MicroRNA 122 (MIR122), gene 406906; experiment: LTEA_HepaRG_MIR122: Life Technologies and Expression Analysis (LTEA) Assay for MicroRNA 122 (MIR122) using HepaRG (AID 2283516); note: the transcript read is the microRNA miR-122
# Method in brief: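 Expression measured by microfluidic qRT-PCR with three housekeeping genes for normalisation, after 48 h treatment of HepaRG cultures. Eight concentrations (top 100 uM, half-log steps, 0.5% DMSO vehicle) in duplicate; gain or loss fitted relative to vehicle.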
# Chain of Hypoxia-inducible factor 1-alpha (Homo sapiens) (Q16665 whole entry, looked up): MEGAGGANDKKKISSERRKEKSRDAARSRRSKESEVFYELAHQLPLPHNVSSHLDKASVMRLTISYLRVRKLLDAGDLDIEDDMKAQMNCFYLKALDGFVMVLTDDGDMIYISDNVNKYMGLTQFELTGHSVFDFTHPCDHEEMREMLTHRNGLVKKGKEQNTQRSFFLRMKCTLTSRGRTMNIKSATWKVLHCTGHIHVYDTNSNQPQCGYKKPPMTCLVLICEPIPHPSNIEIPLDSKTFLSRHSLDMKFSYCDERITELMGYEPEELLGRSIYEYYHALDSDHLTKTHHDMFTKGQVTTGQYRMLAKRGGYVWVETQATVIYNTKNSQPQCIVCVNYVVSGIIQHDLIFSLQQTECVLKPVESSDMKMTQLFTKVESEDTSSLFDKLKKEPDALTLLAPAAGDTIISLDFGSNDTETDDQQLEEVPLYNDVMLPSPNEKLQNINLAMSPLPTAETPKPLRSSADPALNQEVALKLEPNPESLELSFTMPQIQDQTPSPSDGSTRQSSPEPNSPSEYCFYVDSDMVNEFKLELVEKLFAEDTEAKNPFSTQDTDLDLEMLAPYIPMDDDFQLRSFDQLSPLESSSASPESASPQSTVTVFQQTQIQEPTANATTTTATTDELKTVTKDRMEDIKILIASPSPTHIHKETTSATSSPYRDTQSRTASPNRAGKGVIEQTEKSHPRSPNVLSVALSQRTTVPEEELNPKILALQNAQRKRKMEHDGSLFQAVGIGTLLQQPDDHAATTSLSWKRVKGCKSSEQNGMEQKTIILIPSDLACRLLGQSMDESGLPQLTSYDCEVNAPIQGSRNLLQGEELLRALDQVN
# Chain of Nuclear factor NF-kappa-B p105 subunit (Homo sapiens) (P19838 whole entry, looked up): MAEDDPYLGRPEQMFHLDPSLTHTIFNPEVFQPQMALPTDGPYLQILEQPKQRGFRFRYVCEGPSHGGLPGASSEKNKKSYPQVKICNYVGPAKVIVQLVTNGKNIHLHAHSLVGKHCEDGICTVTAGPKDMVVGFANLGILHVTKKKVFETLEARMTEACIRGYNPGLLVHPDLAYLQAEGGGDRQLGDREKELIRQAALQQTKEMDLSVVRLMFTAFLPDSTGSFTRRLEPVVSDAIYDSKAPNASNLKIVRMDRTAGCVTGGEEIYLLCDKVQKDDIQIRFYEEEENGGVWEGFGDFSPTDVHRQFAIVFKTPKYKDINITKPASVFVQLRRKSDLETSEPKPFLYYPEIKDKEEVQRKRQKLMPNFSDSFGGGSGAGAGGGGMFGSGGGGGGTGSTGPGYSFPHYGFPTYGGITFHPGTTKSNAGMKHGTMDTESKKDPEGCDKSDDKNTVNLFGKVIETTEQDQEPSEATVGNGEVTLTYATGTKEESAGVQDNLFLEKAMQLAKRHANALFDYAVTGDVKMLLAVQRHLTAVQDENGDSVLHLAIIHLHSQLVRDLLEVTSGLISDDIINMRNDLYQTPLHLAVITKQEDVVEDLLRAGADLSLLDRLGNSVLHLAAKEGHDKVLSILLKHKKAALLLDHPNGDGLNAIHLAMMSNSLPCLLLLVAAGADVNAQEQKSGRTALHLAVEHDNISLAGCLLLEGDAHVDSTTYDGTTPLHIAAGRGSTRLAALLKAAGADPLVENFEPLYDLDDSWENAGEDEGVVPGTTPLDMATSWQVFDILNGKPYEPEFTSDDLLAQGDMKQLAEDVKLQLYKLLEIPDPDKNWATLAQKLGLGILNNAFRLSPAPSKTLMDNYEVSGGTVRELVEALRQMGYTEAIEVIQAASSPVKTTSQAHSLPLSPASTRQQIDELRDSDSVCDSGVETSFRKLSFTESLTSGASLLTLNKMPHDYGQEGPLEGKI
compound,measurement,setting,value
OCCOCCO,outcome,[1],inactive
same,outcome,[2],inactive
same,outcome,[3],inactive
same,outcome,[4],inactive
same,outcome,[5],inactive
same,outcome,[6],inactive
same,outcome,[7],inactive
same,outcome,[8],inactive
same,outcome,[9],inactive
same,outcome,[10],inactive
same,outcome,[11],inactive
same,outcome,[12],inactive
same,outcome,[13],inactive
same,outcome,[14],inactive
same,outcome,[15],inactive
same,outcome,[16],inactive
same,outcome,[17],inactive
O=Cc1ccco1,outcome,[1],inactive
same,outcome,[18],inactive
same,outcome,[2],inactive
same,outcome,[3],inactive
same,outcome,[4],inactive
same,outcome,[5],inactive
same,outcome,[6],inactive
same,outcome,[7],inactive
same,outcome,[8],inactive
same,outcome,[9],inactive
same,outcome,[12],inactive
same,outcome,[13],inactive
same,outcome,[14],inactive
same,outcome,[15],inactive
same,outcome,[16],inactive
same,outcome,[17],inactive
same,outcome,[19],inactive
Nc1ccc([N+](=O)[O-])cc1,outcome,[1],inactive
same,outcome,[2],inactive
same,outcome,[3],inactive
same,outcome,[4],inactive
same,outcome,[5],inactive
same,outcome,[6],inactive
same,outcome,[7],inactive
same,outcome,[8],inactive
same,outcome,[9],inactive
same,outcome,[10],inactive
same,outcome,[12],inactive
same,outcome,[13],inactive
same,outcome,[20],inactive
same,outcome,[14],inactive
same,outcome,[15],inactive
same,outcome,[16],inactive
same,outcome,[17],inactive
same,outcome,[19],inactive
CCCCOC(=O)c1ccccc1C(=O)OCc1ccccc1,outcome,[1],inactive
same,outcome,[18],inactive
same,outcome,[2],inactive
same,outcome,[3],inactive
same,outcome,[4],inactive
same,outcome,[5],inactive
same,outcome,[6],inactive
same,outcome,[7],inactive
same,outcome,[8],inactive
same,outcome,[9],inactive
same,outcome,[11],inactive
same,outcome,[12],inactive
same,outcome,[13],inactive
same,outcome,[14],inactive
same,outcome,[15],inactive
same,outcome,[16],inactive
same,outcome,[17],inactive
same,outcome,[19],inactive
CCCCCCCCn1sccc1=O,outcome,[1],inactive
same,outcome,[18],inactive
same,AC50,[2],84.8 µM (active)
same,AC50,[3],81.3 µM (active)
same,outcome,[4],inactive
same,outcome,[5],inactive
same,outcome,[6],inactive
same,outcome,[7],inactive
same,AC50,[8],99.3 µM (active)
same,outcome,[9],inactive
same,outcome,[10],inactive
same,AC50,[12],80.9 µM (active)
same,outcome,[13],inactive
same,AC50,[14],76.6 µM (active)
same,outcome,[15],inactive
same,outcome,[16],inactive
same,AC50,[17],52 µM (active)
same,outcome,[19],inactive
COP(=S)(OC)SCN1C(=O)c2ccccc2C1=O,outcome,[1],inactive
same,outcome,[18],inactive
same,outcome,[2],inactive
same,outcome,[3],inactive
same,outcome,[4],inactive
same,outcome,[5],inactive
same,outcome,[6],inactive
same,outcome,[7],inactive
same,outcome,[8],inactive
same,outcome,[9],inactive
same,outcome,[11],inactive
same,outcome,[12],inactive
same,outcome,[13],inactive
same,outcome,[14],inactive
same,outcome,[15],inactive
same,outcome,[16],inactive
same,outcome,[17],inactive
same,outcome,[19],inactive
CN(C)c1ccccc1,outcome,[1],inactive
same,outcome,[18],inactive
same,outcome,[2],inactive
same,outcome,[3],inactive
same,outcome,[4],inactive
same,outcome,[5],inactive
same,outcome,[6],inactive
same,outcome,[7],inactive
same,outcome,[8],inactive
same,outcome,[9],inactive
same,outcome,[10],inactive
same,outcome,[12],inactive
same,outcome,[13],inactive
same,outcome,[20],inactive
same,outcome,[14],inactive
same,outcome,[15],inactive
same,outcome,[16],inactive
same,outcome,[17],inactive
[Cl-].[Cl-].[Hg+2],outcome,[1],inactive
same,outcome,[18],inactive
same,outcome,[2],inactive
same,outcome,[3],inactive
same,outcome,[4],inactive
same,outcome,[5],inactive
same,outcome,[6],inactive
same,outcome,[7],inactive
same,outcome,[8],inactive
same,outcome,[9],inactive
same,outcome,[11],inactive
same,outcome,[12],inactive
same,outcome,[13],inactive
same,outcome,[20],inactive
same,outcome,[14],inactive
same,outcome,[15],inactive
same,outcome,[16],inactive
same,outcome,[17],inactive
same,outcome,[19],inactive
